In article PMC7862700, “An all-to-all approach to the identification of sequence-specific readers for epigenetic DNA modifications on cytosine”:

Key:
Experiment in all cases: DAPPL (digital affinity profiling via proximity ligation, sequencing); 10 mM Tris-HCl pH 7.5, 50 mM NaCl, 1 mM DTT, 4% glycerol, room temperature, 30 min; GST-TFs on glutathione beads, 16-mer random dsDNA library, 0.1% formaldehyde crosslink after washing; high values mean tight binding
FLI1 = target: T1, FLI1 (Homo sapiens, UniProt Q01543 1-452); conditions: protein: recombinant; tags: N-terminal GST; dsDNA, one strand shown
T1 sequence: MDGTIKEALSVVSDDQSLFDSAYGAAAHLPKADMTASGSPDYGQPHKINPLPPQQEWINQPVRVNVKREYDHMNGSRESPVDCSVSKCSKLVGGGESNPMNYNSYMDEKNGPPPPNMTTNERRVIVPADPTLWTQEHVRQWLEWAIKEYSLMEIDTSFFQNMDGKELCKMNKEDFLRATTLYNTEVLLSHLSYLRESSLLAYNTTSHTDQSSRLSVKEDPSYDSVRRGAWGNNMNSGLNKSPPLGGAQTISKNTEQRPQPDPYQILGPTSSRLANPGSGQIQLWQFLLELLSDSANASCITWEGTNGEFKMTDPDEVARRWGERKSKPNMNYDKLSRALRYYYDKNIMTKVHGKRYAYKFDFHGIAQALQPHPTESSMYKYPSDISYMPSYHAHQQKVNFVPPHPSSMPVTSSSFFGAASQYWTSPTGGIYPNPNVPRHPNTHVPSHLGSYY
Summary of the method: (§1)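 Pools of DNA-barcoded human transcription factors, expressed in yeast as GST fusions on glutathione beads and combined with a tag-only sample, were incubated with 200 nmole of a 16-mer random double-stranded DNA library. Incubation took 30 min at room temperature in Tris/NaCl/DTT/glycerol buffer and was followed by washing, 0.1% formaldehyde crosslinking, proximity ligation (BsaI/T4 ligase, 1 h, 37 °C), PCR amplification and sequencing on an Illumina NextSeq500. Binding signal is the ratio of a hexamer's read frequency for a factor to its frequency for the tag-only sample.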

ELK1 = target: T2, ELK1 (Homo sapiens, UniProt P19419 1-428); conditions: protein: recombinant; tags: N-terminal GST; dsDNA, one strand shown
T2 sequence: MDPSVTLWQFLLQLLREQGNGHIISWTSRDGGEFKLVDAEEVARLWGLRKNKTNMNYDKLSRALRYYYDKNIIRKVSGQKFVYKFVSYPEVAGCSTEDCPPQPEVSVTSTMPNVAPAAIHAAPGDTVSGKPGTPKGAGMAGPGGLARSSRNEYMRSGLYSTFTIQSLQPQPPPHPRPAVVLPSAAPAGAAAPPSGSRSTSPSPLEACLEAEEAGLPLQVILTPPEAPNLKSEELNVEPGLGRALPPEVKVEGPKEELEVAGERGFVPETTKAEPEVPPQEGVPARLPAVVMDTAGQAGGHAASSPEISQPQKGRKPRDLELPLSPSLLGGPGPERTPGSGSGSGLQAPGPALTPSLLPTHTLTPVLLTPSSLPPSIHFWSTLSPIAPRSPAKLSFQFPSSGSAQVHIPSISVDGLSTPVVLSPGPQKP
Summary of the method: as §1

GABPA = target: T3, GABPA (Homo sapiens, UniProt Q06546 1-454); conditions: protein: recombinant; tags: N-terminal GST; dsDNA, one strand shown
T3 sequence: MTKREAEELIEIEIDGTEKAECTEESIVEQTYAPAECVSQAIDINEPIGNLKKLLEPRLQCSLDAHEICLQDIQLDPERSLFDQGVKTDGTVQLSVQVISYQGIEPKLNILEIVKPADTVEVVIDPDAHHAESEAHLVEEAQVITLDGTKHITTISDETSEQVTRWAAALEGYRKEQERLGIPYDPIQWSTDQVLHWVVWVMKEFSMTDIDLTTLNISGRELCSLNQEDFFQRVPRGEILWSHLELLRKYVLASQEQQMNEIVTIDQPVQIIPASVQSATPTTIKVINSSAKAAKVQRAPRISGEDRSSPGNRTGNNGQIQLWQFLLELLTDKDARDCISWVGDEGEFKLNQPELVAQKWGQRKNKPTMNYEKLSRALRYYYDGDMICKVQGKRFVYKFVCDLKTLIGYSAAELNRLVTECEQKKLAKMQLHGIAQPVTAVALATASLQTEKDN
Summary of the method: as §1

ERG = target: T4, ERG (Homo sapiens, UniProt P11308 1-479); conditions: protein: recombinant; tags: N-terminal GST; dsDNA, one strand shown
T4 sequence: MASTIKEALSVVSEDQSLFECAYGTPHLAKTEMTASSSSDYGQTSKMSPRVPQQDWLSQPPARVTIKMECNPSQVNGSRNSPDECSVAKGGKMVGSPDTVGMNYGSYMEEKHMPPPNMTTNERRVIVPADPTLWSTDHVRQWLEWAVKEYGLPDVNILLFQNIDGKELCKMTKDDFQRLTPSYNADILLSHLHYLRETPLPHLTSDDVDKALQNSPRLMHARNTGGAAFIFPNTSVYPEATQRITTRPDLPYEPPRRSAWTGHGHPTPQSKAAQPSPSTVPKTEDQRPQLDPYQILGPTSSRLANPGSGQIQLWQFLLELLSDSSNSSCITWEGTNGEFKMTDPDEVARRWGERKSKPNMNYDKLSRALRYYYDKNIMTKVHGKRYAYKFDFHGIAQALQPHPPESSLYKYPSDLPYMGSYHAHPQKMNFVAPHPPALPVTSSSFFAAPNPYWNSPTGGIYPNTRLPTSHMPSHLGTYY
Summary of the method: as §1

ELF1 = ELF1 (Homo sapiens, UniProt P32519 1-619); conditions: protein: recombinant; tags: N-terminal GST; dsDNA, one strand shown
Summary of the method: as §1

EHF = target: T5, EHF (Homo sapiens, UniProt Q9NZC4 1-300); conditions: protein: recombinant; tags: N-terminal GST; dsDNA, one strand shown
T5 sequence: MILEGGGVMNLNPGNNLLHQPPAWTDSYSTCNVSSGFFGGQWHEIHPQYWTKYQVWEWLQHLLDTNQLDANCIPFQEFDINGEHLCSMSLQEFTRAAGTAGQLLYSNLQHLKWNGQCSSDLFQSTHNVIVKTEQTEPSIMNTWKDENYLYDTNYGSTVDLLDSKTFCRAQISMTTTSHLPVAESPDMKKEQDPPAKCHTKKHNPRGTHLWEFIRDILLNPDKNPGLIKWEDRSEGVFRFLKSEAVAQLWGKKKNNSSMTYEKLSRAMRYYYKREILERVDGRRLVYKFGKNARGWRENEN
Summary of the method: as §1

SPI1 = SPI1 (Homo sapiens, UniProt P17947 1-270); conditions: protein: recombinant; tags: N-terminal GST; dsDNA, one strand shown
Summary of the method: as §1

SPIB = SPIB (Homo sapiens, UniProt Q01892 1-262); conditions: protein: recombinant; tags: N-terminal GST; dsDNA, one strand shown
Summary of the method: as §1

ELK3 = target: T6, ELK3 (Homo sapiens, UniProt P41970 1-407); conditions: protein: recombinant; tags: N-terminal GST; dsDNA, one strand shown
T6 sequence: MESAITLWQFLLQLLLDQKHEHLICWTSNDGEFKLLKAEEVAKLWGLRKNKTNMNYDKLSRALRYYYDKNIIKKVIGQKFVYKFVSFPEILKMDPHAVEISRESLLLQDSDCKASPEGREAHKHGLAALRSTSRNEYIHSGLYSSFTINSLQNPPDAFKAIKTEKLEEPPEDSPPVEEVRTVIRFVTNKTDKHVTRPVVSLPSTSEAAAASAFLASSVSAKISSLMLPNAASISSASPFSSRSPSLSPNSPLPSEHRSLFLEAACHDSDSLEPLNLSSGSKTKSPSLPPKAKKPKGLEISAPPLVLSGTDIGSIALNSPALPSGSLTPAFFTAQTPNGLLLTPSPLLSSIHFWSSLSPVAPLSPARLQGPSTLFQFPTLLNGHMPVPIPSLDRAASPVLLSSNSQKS
Summary of the method: as §1

FEV = target: T7, FEV (Homo sapiens, UniProt Q99581 1-238); conditions: protein: recombinant; tags: N-terminal GST; dsDNA, one strand shown
T7 sequence: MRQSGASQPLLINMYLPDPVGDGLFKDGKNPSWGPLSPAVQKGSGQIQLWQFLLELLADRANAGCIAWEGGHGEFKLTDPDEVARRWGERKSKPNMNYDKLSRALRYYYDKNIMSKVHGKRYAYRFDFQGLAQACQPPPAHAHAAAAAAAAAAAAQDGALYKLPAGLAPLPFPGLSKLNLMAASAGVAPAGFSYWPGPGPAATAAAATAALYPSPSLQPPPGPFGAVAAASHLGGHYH
Summary of the method: as §1

ETV5 = ETV5 (Homo sapiens, UniProt P41161 1-510); conditions: protein: recombinant; tags: N-terminal GST; dsDNA, one strand shown
Summary of the method: as §1

HSF1 = HSF1 (Homo sapiens, UniProt Q00613 1-529); conditions: protein: recombinant; tags: N-terminal GST; chain copies: 3; dsDNA, one strand shown
Summary of the method: as §1

SPIC = target: T8, SPIC (Homo sapiens, UniProt Q8N5J4 1-248); conditions: protein: recombinant; tags: N-terminal GST; dsDNA, one strand shown
T8 sequence: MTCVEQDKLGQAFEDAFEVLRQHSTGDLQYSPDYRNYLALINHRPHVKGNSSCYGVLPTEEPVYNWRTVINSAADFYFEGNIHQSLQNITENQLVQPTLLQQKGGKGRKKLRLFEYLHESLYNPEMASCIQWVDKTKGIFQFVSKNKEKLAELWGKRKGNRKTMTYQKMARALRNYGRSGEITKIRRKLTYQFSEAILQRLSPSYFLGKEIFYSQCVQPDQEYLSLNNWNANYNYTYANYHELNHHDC
Summary of the method: as §1

ELF4 = ELF4 (Homo sapiens, UniProt Q99607 1-663); conditions: protein: recombinant; tags: N-terminal GST; dsDNA, one strand shown
Summary of the method: as §1

ELK4 = target: T9, ELK4 (Homo sapiens, UniProt P28324-2 1-405); conditions: protein: recombinant; tags: N-terminal GST; dsDNA, one strand shown
T9 sequence: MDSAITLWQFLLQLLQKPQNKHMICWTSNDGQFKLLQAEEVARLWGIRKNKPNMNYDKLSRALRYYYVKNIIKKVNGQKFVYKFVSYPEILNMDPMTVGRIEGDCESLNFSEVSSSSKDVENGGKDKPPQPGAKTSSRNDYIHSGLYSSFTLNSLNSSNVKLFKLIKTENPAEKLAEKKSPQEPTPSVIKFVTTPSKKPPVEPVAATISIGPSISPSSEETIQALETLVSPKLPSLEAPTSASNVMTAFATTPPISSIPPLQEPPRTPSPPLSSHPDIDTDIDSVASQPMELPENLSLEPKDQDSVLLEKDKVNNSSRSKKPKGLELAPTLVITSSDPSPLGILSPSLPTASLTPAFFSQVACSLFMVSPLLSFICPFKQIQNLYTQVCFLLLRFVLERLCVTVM
Summary of the method: as §1

ETV2 = target: T10, ETV2 (Homo sapiens, UniProt O00321 1-342); conditions: protein: recombinant; tags: N-terminal GST; dsDNA, one strand shown
T10 sequence: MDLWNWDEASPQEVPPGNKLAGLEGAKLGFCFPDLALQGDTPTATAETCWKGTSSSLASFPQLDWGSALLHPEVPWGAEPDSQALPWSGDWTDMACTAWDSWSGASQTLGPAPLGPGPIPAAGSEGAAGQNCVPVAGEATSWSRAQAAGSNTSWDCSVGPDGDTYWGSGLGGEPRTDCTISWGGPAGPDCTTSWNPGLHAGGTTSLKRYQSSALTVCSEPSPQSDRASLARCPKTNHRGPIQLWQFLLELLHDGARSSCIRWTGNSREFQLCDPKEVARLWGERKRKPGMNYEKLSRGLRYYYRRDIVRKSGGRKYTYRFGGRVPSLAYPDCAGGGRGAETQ
Summary of the method: as §1

ELF3 = target: T11, ELF3 (Homo sapiens, UniProt P78545 1-371); conditions: protein: recombinant; tags: N-terminal GST; dsDNA, one strand shown
T11 sequence: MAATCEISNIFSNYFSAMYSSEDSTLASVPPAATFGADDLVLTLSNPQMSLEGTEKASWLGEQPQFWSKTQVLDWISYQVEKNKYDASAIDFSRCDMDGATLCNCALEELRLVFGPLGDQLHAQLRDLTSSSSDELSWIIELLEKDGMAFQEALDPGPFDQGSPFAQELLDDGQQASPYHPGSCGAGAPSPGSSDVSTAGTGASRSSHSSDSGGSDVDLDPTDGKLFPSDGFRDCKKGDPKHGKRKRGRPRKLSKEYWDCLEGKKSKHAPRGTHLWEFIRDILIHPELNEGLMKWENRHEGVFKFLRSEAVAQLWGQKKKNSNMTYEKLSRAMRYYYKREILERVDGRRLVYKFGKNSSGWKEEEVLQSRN
Summary of the method: as §1

CRX = CRX (Homo sapiens, UniProt O43186 1-299); conditions: protein: recombinant; tags: N-terminal GST; dsDNA, one strand shown
Summary of the method: as §1

ETV1 = ETV1 (Homo sapiens, UniProt P50549 1-477); conditions: protein: recombinant; tags: N-terminal GST; dsDNA, one strand shown
Summary of the method: as §1

Sequence of HSF1 (Q00613 whole entry): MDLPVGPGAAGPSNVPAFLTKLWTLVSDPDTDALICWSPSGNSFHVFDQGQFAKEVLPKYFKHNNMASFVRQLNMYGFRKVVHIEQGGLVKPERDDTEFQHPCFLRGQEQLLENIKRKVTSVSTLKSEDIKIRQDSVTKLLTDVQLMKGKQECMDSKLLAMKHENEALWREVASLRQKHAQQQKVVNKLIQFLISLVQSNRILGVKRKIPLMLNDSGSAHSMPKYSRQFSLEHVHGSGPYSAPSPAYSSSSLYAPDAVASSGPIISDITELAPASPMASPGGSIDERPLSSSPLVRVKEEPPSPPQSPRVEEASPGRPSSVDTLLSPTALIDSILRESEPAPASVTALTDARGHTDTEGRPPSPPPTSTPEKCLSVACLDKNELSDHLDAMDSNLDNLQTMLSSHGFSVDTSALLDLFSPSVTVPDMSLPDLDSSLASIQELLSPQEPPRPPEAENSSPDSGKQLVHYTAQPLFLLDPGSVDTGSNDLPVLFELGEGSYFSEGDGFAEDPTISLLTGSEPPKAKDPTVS
Sequence of ETV5 (P41161 whole entry): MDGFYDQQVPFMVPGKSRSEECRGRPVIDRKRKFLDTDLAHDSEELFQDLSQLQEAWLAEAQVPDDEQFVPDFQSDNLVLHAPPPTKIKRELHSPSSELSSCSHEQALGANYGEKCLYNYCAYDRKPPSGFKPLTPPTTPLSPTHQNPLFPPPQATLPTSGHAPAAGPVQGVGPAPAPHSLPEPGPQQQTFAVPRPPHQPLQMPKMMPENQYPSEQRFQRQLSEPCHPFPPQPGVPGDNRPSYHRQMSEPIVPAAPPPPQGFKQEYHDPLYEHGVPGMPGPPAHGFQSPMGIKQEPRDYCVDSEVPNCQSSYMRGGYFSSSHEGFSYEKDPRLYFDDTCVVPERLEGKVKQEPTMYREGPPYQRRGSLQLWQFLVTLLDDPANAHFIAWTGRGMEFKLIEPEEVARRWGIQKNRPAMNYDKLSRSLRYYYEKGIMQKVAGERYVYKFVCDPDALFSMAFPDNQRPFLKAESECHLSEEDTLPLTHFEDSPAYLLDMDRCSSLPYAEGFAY
Sequence of ETV1 (P50549 whole entry): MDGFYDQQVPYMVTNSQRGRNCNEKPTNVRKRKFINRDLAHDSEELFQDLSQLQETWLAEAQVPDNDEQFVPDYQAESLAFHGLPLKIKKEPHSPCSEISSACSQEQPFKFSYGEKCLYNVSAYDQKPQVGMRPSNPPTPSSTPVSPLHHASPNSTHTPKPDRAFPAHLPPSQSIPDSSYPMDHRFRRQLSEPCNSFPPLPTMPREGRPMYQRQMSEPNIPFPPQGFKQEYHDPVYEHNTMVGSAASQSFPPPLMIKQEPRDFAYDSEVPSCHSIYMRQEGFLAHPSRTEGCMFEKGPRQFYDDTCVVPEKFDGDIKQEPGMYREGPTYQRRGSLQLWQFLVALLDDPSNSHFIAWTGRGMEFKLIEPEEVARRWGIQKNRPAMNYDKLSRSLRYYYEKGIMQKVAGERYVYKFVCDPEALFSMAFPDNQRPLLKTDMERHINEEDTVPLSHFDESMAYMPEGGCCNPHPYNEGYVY
Sequence of ELF4 (Q99607 whole entry): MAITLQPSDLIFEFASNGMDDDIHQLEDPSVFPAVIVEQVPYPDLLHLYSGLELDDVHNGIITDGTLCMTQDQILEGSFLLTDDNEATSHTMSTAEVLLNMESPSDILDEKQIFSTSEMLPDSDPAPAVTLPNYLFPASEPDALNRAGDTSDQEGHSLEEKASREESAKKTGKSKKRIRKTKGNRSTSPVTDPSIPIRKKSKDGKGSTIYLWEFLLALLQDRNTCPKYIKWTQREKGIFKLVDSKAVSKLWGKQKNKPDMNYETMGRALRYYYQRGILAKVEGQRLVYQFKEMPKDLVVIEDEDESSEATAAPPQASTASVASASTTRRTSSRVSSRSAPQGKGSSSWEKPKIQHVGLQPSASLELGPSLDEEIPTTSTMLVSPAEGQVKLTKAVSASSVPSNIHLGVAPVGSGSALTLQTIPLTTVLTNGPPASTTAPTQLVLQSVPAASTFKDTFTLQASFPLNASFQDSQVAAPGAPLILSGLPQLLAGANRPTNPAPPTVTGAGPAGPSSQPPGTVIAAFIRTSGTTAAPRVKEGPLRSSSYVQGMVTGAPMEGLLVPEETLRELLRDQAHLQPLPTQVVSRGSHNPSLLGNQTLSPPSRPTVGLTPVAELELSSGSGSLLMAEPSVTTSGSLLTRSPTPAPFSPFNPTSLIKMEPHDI
Sequence of SPIB (Q01892 whole entry): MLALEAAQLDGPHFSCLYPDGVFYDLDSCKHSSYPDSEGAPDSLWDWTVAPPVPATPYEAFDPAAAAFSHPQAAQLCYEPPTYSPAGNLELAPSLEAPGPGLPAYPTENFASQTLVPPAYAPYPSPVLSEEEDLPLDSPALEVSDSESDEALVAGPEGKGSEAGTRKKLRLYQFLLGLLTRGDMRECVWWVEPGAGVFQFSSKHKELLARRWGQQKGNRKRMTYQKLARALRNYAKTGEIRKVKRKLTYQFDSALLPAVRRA
Sequence of ELF1 (P32519 whole entry): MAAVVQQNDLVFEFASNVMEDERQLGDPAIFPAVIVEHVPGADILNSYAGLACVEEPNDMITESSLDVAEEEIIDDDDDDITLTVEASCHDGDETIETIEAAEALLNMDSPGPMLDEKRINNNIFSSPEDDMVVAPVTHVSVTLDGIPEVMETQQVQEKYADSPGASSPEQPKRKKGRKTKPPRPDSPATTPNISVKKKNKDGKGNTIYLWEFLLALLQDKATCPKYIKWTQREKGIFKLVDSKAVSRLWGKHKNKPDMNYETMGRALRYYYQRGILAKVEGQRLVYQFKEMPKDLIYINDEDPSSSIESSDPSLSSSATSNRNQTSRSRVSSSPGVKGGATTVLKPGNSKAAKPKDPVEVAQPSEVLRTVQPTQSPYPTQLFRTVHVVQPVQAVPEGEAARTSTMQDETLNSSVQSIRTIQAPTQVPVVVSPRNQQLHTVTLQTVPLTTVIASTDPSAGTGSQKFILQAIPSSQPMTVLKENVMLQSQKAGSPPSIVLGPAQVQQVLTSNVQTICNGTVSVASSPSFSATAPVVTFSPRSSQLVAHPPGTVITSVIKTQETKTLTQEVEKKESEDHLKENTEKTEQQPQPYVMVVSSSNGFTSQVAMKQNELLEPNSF
Sequence of CRX (O43186 whole entry): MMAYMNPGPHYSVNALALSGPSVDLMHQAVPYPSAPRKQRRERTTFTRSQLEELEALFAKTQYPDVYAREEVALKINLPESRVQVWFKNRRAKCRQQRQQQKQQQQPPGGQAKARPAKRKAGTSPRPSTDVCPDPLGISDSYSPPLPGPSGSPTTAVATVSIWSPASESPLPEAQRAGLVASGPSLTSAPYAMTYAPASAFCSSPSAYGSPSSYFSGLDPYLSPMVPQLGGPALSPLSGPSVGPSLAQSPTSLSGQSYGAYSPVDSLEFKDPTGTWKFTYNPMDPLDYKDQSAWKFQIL

CCCTTC was tested, and the binding signal (FLI1) was 1.55 fold enrichment (6-mer frequency, TF over GST control), the binding signal (ELK1) was 1.55 fold enrichment (6-mer frequency, TF over GST control) and the binding signal (GABPA) was 1.39 fold enrichment (6-mer frequency, TF over GST control). For the same sequence, the binding signal (ERG) was 1.48 fold enrichment (6-mer frequency, TF over GST control), the binding signal (ELF1) was 1.45 fold enrichment (6-mer frequency, TF over GST control) and the binding signal (EHF) was 1.52 fold enrichment (6-mer frequency, TF over GST control). The binding signal (SPI1) was 1.52 fold enrichment (6-mer frequency, TF over GST control), the binding signal (SPIB) was 1.56 fold enrichment (6-mer frequency, TF over GST control) and the binding signal (ELK3) was 1.44 fold enrichment (6-mer frequency, TF over GST control). The binding signal (FEV) was 1.47 fold enrichment (6-mer frequency, TF over GST control), the binding signal (ETV5) was 1.54 fold enrichment (6-mer frequency, TF over GST control) and the binding signal (HSF1) was 1.35 fold enrichment (6-mer frequency, TF over GST control). The binding signal (SPIC) was 1.19 fold enrichment (6-mer frequency, TF over GST control), the binding signal (ELF4) was 1.49 fold enrichment (6-mer frequency, TF over GST control) and the binding signal (ELK4) was 1.35 fold enrichment (6-mer frequency, TF over GST control). For the same sequence, the binding signal (ETV2) was 1.33 fold enrichment (6-mer frequency, TF over GST control), the binding signal (ELF3) was 1.46 fold enrichment (6-mer frequency, TF over GST control) and the binding signal (CRX) was 1.05 fold enrichment (6-mer frequency, TF over GST control). For the same sequence, the binding signal (ETV1) was 1.51 fold enrichment (6-mer frequency, TF over GST control).
